Assay results: the supplement of paper PMC5641865, “A screen for kinase inhibitors identifies antimicrobial imidazopyridine aminofurazans as specific inhibitors of the Listeria monocytogenes PASTA kinase PrkA” (The Journal of Biological Chemistry, 2017)
Where a name gives a salt, the structure may show the parent alone. ± gives the standard deviation of the averaged measurements.

Tested on: Listeria monocytogenes 10403S
Experiment: growth inhibition relative to ceftriaxone-alone control; higher = stronger potentiation of ceftriaxone growth inhibition
Details: 10 µM; ceftriaxone 1 ug/ml; 12 h
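Also: End-point A600 read in BHI broth at 37 °C with 2% DMSO, inhibition computed as (1 − OD with compound plus ceftriaxone ÷ OD with ceftriaxone only) × 100.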

SMILES | growth inhibition [%]
Fc1ccc(-c2ncn(C3CCNCC3)c2-c2ccnc(Oc3ccccc3)n2)cc1 | -4.1 ± 5.5
CN1CCN(Cc2ccc(-c3cc4ncnc(Nc5ccc(OCc6cccc(F)c6)c(Cl)c5)c4s3)o2)CC1 | 3 ± 2.7
O=c1cc(-c2cccc3c2Sc2ccccc2S3)oc(N2CCOCC2)c1 | 86.2 ± 1.3
Cn1cc(C2=C(c3ccc(Cl)cc3Cl)C(=O)NC2=O)c2ccccc21 | 19.5 ± 33
Oc1cc(O)cc(/C=C/c2ccc(O)c(O)c2)c1 [Piceatannol] | 29.4 ± 16
COc1cccc(-n2ncc3c(N/N=C/c4ccncc4)ncnc32)c1 | -5.6 ± 4.6
O=C(O[C@H]1CN[C@H](C#Cc2cc3ncnc(Nc4ccc(Cc5ccccc5)cc4)c3s2)C1)N1CCOCC1 | -6.43 ± 10
Cc1ccc(C(=O)NC2CC2)cc1-c1ccc2[nH]ncc2c1 | 8.37 ± 0.62
Cc1[nH]nc2ccc(-c3cncc(OC[C@@H](N)Cc4ccccc4)c3)cc12 | 76.8 ± 16
OCCCNc1nccc(-c2c(-c3ccc(F)cc3)nn3cc(C(F)(F)F)ccc23)n1 | 15.6 ± 7.1
C[C@@H](Oc1cc(-n2cnc3ccc(OC4CCN(C)CC4)cc32)sc1C(N)=O)c1ccccc1Cl | 0.604 ± 2.5
CN1CC[C@H](c2c(O)cc(O)c3c(=O)cc(-c4ccccc4Cl)oc23)[C@H](O)C1 [Flavopiridol HCl] | 10.3 ± 6.8
NC(=O)c1cc(-c2ccncc2)cc(-c2ccccc2)c1N | 2.14 ± 8.1
CN(C)C(=O)O[C@@H]1CN[C@@H](C#Cc2cc3ncnc(Nc4ccc(OCc5cccc(F)c5)c(Cl)c4)c3s2)C1 | -5.56 ± 8.1
CN1CCC(n2cnc(-c3ccc(F)cc3)c2-c2ccnc(N)n2)CC1 | -0.672 ± 2
